Screening data (PubChem BioAssay)
CYP2C19 activ: human CYP2C19 activators, primary screen, biochemical, luminescence; recombinant CYP2C19, luciferin-H EGE luminescence; stronger effect = higher value; 0 = fully inhibited enzyme, 1 = untreated enzyme; Cytochrome P450 2C19 (Homo sapiens), P33261; AID 1025, 2008; 96,000 tested, under 10 active; activation factor at 5 µM;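 active = activation factor of at least 2 at 5 µM in the primary screen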;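 note: 0 = wells with 2.5 mM tranylcypromine and 1 = vehicle-only wells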
Target sequence (P33261 whole entry, looked up): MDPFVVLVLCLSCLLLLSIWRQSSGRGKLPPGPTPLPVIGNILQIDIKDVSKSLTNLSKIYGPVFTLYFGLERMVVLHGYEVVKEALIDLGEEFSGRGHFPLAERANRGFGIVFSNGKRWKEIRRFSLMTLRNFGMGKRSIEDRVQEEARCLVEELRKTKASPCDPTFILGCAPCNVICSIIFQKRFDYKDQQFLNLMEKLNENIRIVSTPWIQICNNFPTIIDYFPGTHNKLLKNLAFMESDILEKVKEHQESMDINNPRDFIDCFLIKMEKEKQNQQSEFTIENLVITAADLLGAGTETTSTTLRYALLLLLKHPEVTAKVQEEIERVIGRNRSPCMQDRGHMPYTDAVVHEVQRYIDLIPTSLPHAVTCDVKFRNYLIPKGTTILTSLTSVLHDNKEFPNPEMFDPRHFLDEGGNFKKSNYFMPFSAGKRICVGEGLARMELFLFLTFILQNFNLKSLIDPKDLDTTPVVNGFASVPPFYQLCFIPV
PostGolgi ctrl: growth inhibition of yeast control strain, primary screen, counter-screen for post-Golgi transport modulator project | AID 738, 2007 | inhibition, % at 10 µM | efflux-deficient yeast background strain, growth absorbance A615, 16 h | 5% of 98,000 active
CYP2C9 inhib: blockers of cytochrome P450 2C9 activity – biochemical, luminescence, ADME assay, primary screen | CYP2C9 Supersomes, luciferin-H conversion | AID 777, 2007 | 20% of 96,000 active | inhibition, % at 5 µM | P11712;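 active = blocking of liver enzyme CYP2C9 beyond about 50% at 5 µM, limit read from the data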
CYP2C9 activ: human CYP2C9 activators, primary screen, biochemical, luminescence; Cytochrome P450 2C9 (Homo sapiens), P11712; recombinant CYP2C9, luciferin-H conversion; stronger effect = higher value; factor 1 = untreated enzyme, 0 = blocked; activation factor at 5 µM; 1.4% of 96,000 active; AID 1024, 2008;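 active = activation factor of 2 or more for CYP2C9 at a 5 µM dose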;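 note: 0 = sulfaphenazole-blocked wells and 1 = vehicle-only wells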
PostGolgi yeast: phenotypic screen on post-Golgi transport, primary screen; 0.9% of 98,000 active; post-Golgi transport phenotypic cell assay; inhibition, % at 10 µM; AID 739, 2007;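 note: yeast cells grown in 1536-well plates; yeast grown about 18 h at 30C before absorbance read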
CYP2C19 inh: blockers of cytochrome P450 2C19 activity – biochemical, luminescence, ADME assay, primary screen. P33261. CYP2C19 Supersomes, luciferin-H EGE luminescence, 30 min. 21% of 96,000 active. inhibition, % at 5 µM;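 active = CYP2C19 inhibition above a set limit at 5 µM in the primary screen, cut at about 50% in these data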;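 note: plate controls were negative control wells for no effect and 2.5 mM tranylcypromine positive control for full effect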
The depositor's hits bear a star; x = no result given. In the library only some 32% were active in any assay of this set; here they are far more common. Cut-off read from the data, not from the text of the source, unless noted: active = inhibition above about 30%; inactive = the rest.

SMILES	CYP2C19 activ	PostGolgi ctrl	CYP2C9 inhib	CYP2C9 activ	PostGolgi yeast	CYP2C19 inh
CC1(C(=O)OCC(=O)c2c[nH]c3ccccc23)CC1(Cl)Cl (stereo not drawn)	0	22	85*	0.1	9	97*
CCOC(=O)c1ccc(NC(=O)Cn2nnc3ccccc32)cc1	1	4	11	0.9	-16	-3
COC(=O)Cn1cnc2sc(C)c(S(=O)(=O)N3CCN(c4ccccc4OC)CC3)c2c1=O	0.7	5	51*	0.5	6	27
COCc1nnc(NC(=O)CSc2ccccc2)s1	0.3	12	40	0.6	-6	67*
COc1ccc(-n2nnnc2SCC(=O)N2C(C)CCCC2C)c(OC)c1 (stereo not drawn)	0.2	10	-87	1.9	-5	75*
CCOc1ccc(NC(=O)CSc2nnc(-c3ccccc3)n2N)cc1	1.1	4	2	1	8	-9
COc1ccc(C2OC(=O)CC2C(=O)N2CCN(c3cc(Cl)ccc3C)CC2)cc1OC (stereo not drawn)	0.3	10	85*	0.2	-1	73*
O=C(O)C1CC(=O)N(c2ccc(Br)cc2)C1 (stereo not drawn)	1.2	42*	-20	1.2	-7	-15
CCOC(=O)c1cnc(-c2ccccc2)[nH]c1=O	0.9	-9	55*	0.5	1	11
CC1(C)CC(=O)c2c(noc2-c2ccccc2)C1	0.5	3	13	0.9	10	46
CC(C)CC(=O)c1c[nH]c(C(=O)NCCc2ccccn2)c1	1.1	10	-4	1	3	-6
O=C1CN(C(=O)COC(=O)CCSc2ccccc2Cl)c2ccccc2N1	0.8	-3	-30	1.3	8	22
CC1(C)CC(=O)c2cc(OCC(=O)N3CCOCC3)ccc2O1	1.1	21	-17	1.2	-2	-10
COc1ccc(C2CC(=O)c3cnc(NC(=O)c4ccccc4)nc3C2)c(OC)c1 (stereo not drawn)	0.5	12	48	0.5	0	47
Cc1ccc2cc(COC(=O)c3ccncc3)c(=O)[nH]c2c1	0.1	7	66*	0.3	-6	92*
O=C1C2CC=CCC2C(=O)N1c1n[nH]c(-c2ccccc2)n1 (stereo not drawn)	0.2	-3	92*	0.1	9	80*
CC(=O)n1nc(-c2ccccc2)nc1NCc1ccc(F)cc1	0.8	-1	22	0.8	-19	16
COc1ccc(C(=O)CSc2nnc(-c3cc(C)cc(C)c3)o2)cc1	0.4	7	-13	1.1	0	62*
CC(C)(C)n1nnnc1CN(Cc1ccco1)Cc1cc2cc3c(cc2[nH]c1=O)OCO3	0.6	1	22	0.8	-3	36
CCOC(=O)c1cc2sc(C)cc2n1CCCN1C(=O)c2ccccc2C1=O	0.9	9	57*	0.4	-7	14
COc1ccc(OC)c(-n2c(SCC(N)=O)nnc2-c2c[nH]c3ccccc23)c1	0.6	4	58*	0.4	-3	39
Cc1ccc(Cl)cc1NC(=O)Cn1cccc1	0.8	7	6	0.9	24	20
CCCCCOc1ccccc1C(=O)NCCC(=O)O	0.7	3	49	0.5	15	34
CCN(CC)S(=O)(=O)c1ccc2c3c(cccc13)C(=O)N2	0.1	7	7	0.9	-5	89*
Cc1ccc(S(=O)(=O)/C(C#N)=C/c2c(N3CCN(C)CC3)nc3c(C)cccn3c2=O)cc1	0.9	6	85*	0.2	1	9
SMILES	CYP2C19 activ	PostGolgi ctrl	CYP2C9 inhib	CYP2C9 activ	PostGolgi yeast	CYP2C19 inh
Cc1cc(C)n(Cc2ccc(C(=O)NCCC3=CCCCC3)o2)n1	0.6	12	18	0.8	2	41
O=C(CN1CCC(c2nc3ccccc3s2)CC1)NCc1cccs1	0.9	12	-4	1	-1	7
CCCn1c(=S)[nH]c2cc(C(=O)N3CCc4ccccc43)ccc2c1=O	1.1	103*	1	1	-2	-6
COc1ccccc1/C=C/CN1CC(C)OC(C)C1 (stereo not drawn)	0.9	9	-30	1.3	-2	11
O=C(CSc1nnc(Cc2cccs2)n1C1CCCCC1)N1CCCc2ccccc21	0.8	11	3	1	6	20
Cc1cc(C)cc(C(=O)N(NC(=O)Nc2ccc(Cl)cc2)C(C)(C)C)c1	0.8	4	17	0.8	13	21
O=C(CSc1nnc(Cc2cccs2)n1-c1ccccc1)NC1CCCCC1	0.5	-2	72*	0.3	-3	55*
Cc1ccccc1OCc1nnc(SCC(=O)Nc2ccc(N3CCOCC3)c(Cl)c2)n1C	0.4	21	23	0.8	3	58*
COc1ccc(-c2nnc(SCc3cccc(C#N)c3)o2)cc1	0.8	1	-8	1.1	-10	20
CC1=C(C(=O)Nc2ccc(C)cc2C)C(c2ccc(C)o2)NC(=O)N1 (stereo not drawn)	1.2	18	-13	1.1	7	-18
c1ccc(N2CCN(c3ccc4nncn4n3)CC2)nc1	0.1	-2	79*	0.2	-8	89*
CCN(CC)c1ccc(C2CC(=O)Nc3cc(OC)c(OC)cc32)cc1 (stereo not drawn)	0.6	3	39	0.6	-7	39
COc1ccc(Cl)cc1NC(=O)COc1cccc(-n2cnnn2)c1	0.7	12	-234	3.3*	7	29
Cc1ccc2c(c1)NC(=O)C(CC(=O)NCCCN1CCN(c3cc(C)ccc3C)CC1)O2 (stereo not drawn)	0.9	12	11	0.9	-1	7
COc1cc2c(cc1NC(=O)CSc1nnc(Cc3cccs3)n1Cc1ccco1)oc1ccccc12	0.4	33*	84*	0.2	1	58*
Cn1c(=O)oc2cc(S(=O)(=O)Nc3cccc(F)c3)ccc21	x	15	x	x	14	x
CC(C)CC(=O)N1CCN(Cc2ccc3c(c2)OCO3)CC1	0.8	-4	-1	1	-2	17
Cc1ccccc1Cn1c(=O)n(Cc2ccco2)c(=O)c2ccccc21	0.7	17	-28	1.3	27	28
CCN(CCCNc1ncnc2nc[nH]c12)c1cccc(C)c1	0.2	4	78*	0.2	-10	83*
COc1ccc2[nH]c3nc(SCC(=O)Nc4ccc5c(c4)OCO5)nnc3c2c1	0.8	-5	70*	0.3	16	23
COc1ccc(S(=O)(=O)Nc2ccc(S(=O)(=O)N3CCCCC3)cc2)cc1C	0.4	9	88*	0.1	-2	58*
N#Cc1ccc(-c2csc(NNC(=O)c3ccccc3)n2)cc1	1.1	5	-18	1.2	-1	-14
CCOc1ccccc1NC(=O)CSc1nnc(-c2ccco2)o1	0.7	-5	-29	1.3	-16	27
CC(C)(C)NC(=O)NC(=O)COC(=O)COc1ccc2c(c1)CCC2	0.5	3	25	0.8	3	50*
